# Measured values as given in PubChem BioAssay.
# The source made the active and inactive calls. Cut-off read from the data, not from the text of the source, unless noted: active = inhibition above about 80%; inactive = the rest.
# How the values were obtained:
# [1] = growth inhibition, single agent and combos, cell-based, chromothripsis tumors, cisplatin or BGB combos (AID 1671450); conditions: HDN33 neuroblastoma cells, stronger effect = higher value;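 note: cells exposed to compound for four days; 0% = vehicle DMSO and 100% = cell killing by high DMSO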
# [2] = growth inhibition, single agents and combos, ICB984, cell-based, cisplatin or BGB combos, synergistic combos for chromothripsis tumors (AID 1671451; call rule not given here;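 note: cells exposed for 96 hours before readout; 0% = vehicle DMSO and 100% = killing by high DMSO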); conditions: ICB984 medulloblastoma cells, drug combinations, stronger effect = higher value
# [3] = growth inhibition, single agents and combos, LFS_MB_1R, cell-based, cisplatin or BGB combos, synergistic combos for chromothripsis tumors (AID 1671452); conditions: LFS_MB_1R medulloblastoma cells, stronger effect = higher value;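 note: cells exposed for 96 hours before readout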
# [4] = growth inhibition, single agents and combos, HTB85, cell-based, BGB or cisplatin IC20 combos, synergistic combos for chromothripsis tumors (AID 1671453); conditions: HTB85 osteosarcoma cells, drug combinations, stronger effect = higher value;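 note: cells exposed for 96 hours before readout; 0% = vehicle DMSO and 100% = high DMSO killing control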
# [5] = growth inhibition, single agents and combos, CRL2098, cell-based, BGB or cisplatin IC20 combos, synergistic combos for chromothripsis tumors (AID 1671454); conditions: CRL2098 osteosarcoma cells, drug combinations, stronger effect = higher value;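 note: cells exposed for 96 h before readout; 0% = vehicle DMSO and 100% = killing by high DMSO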
# [6] = growth inhibition, single agents and combos, HD-MB03, cell-based, BGB or cisplatin IC20 combos, synergistic combos for chromothripsis tumors (AID 1671455; in the data active = inhibition above about 83%;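 note: 0% = vehicle DMSO and 100% = high DMSO as cytotoxic control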); conditions: HD-MB03 medulloblastoma cells, stronger effect = higher value
# [7] = growth inhibition, single agents and combos, UWB1.289, cell-based, BGB or cisplatin combos, synergistic combos for chromothripsis tumors (AID 1671456); conditions: UWB1.289 ovarian carcinoma cells, stronger effect = higher value;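 note: cells exposed to compound for four days; 0% = vehicle DMSO and 100% = killing by high DMSO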
# [8] = growth inhibition, single agents and combos, LFS_MB_2R, cell-based, cisplatin combos, synergistic combos for chromothripsis tumors (AID 1671457); conditions: LFS_MB_2R medulloblastoma cells, stronger effect = higher value;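 note: cells exposed to compound for four days before readout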
# [9] = growth inhibition, MDA-MB-436, cell-based, BGB or cisplatin combos, synergistic combos for chromothripsis tumors (AID 1671458; call rule not given here;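 note: cells exposed for 96 hours; 0% = vehicle DMSO and 100% = killing by high DMSO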); conditions: MDA-MB-436 breast carcinoma growth inhibition, drug combinations, stronger effect = higher value
# [10] = UWB1.289_BRCA1 ovarian cancer growth, cell-based, BGB or cisplatin combinations (AID 1671459); conditions: UWB1.289 BRCA1 ovarian carcinoma, drug combinations, stronger effect = higher value
# [11] = drug combination toxicity in non-malignant astrocytes – cell-based, BGB or cisplatin IC20 combos, cytotoxicity control for chromothriptic childhood tumor combination screen (AID 1671460); conditions: Human astrocytes, viability inhibition, drug combinations, at 0.5 µM, stronger effect = higher value;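 note: cells exposed to compounds for 96 hours before viability readout; 0% = vehicle and 100% = killing control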
# [12] = BT084 cell growth, single and combined drugs, ICGC_MB145, cisplatin and BGB IC40 combos (AID 1671461); conditions: BT084 medulloblastoma cells, drug combinations, stronger effect = higher value;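 note: cells exposed to drugs for 96 hours; 0% = vehicle DMSO and 100% = high DMSO full killing control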
# [13] = RCMB18 cell growth, single agent and combined, cisplatin and BGB IC40 combos (AID 1671462); conditions: RCMB18 medulloblastoma cells, stronger effect = higher value;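 note: cells exposed to compound for four days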
# [14] = CRL1545 cell growth, single agent and combined, cisplatin and BGB IC20 combos (AID 1671464); conditions: CRL1545 osteosarcoma cells, stronger effect = higher value;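 note: cells exposed to compound for 96 hours before readout; 0% = vehicle DMSO and 100% = high DMSO killing control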
# [15] = measured here: with BGB IC20 combination, at 0.5 µM
# [16] = measured here: with cisplatin IC20 combination, at 0.5 µM
# [17] = measured here: combination with cisplatin, at 0.5 µM
# [18] = measured here: combination with cisplatin, at 5 µM
smiles,measurement,setting,value
O=c1cc(-c2cccc3c2Sc2ccccc2S3)oc(N2CCOCC2)c1,inhibition,[1]; [15],-21.1%
same,inhibition,[1]; [16],-8.71%
same,inhibition,"[1]; single agent, at 5 µM",-26.1%
same,inhibition,"[2]; BGB IC20 combo, at 0.005 µM",-0.749%
same,inhibition,"[2]; BGB IC40 combo, at 0.005 µM",-24.9%
same,inhibition,"[2]; BGB IC40 combo, at 0.05 µM",11.6%
same,inhibition,[2]; at 0.5 µM,-26.5% (inactive)
same,inhibition,"[2]; cisplatin combo, at 0.05 µM",9.17%
same,inhibition,"[2]; cisplatin combo, at 0.5 µM",-36.8%
same,inhibition,"[2]; cisplatin combo, at 5 µM",-31.3%
same,inhibition,"[2]; measured here: 5 uM single agent, at 5 µM",-22.7%
same,inhibition,[3]; at 0.5 µM,-10.6% (inactive)
same,inhibition,"[3]; measured here: combination with BGB IC40, at 0.05 µM",-24.7%
same,inhibition,[3]; [17],9.6%
same,inhibition,[3]; [18],-31.9%
same,inhibition,[4]; at 0.5 µM,-13.7% (inactive)
same,inhibition,"[4]; measured here: with BGB IC20, at 0.5 µM",-13.9%
same,inhibition,"[4]; measured here: with BGB IC20, at 5 µM",-31%
same,inhibition,"[4]; measured here: with cisplatin IC20, at 0.5 µM",-8.83%
same,inhibition,"[4]; measured here: with cisplatin IC20, at 5 µM",-19.5%
same,inhibition,"[4]; single agent, at 5 µM",-17.7%
same,inhibition,[5]; at 0.5 µM,-29.5% (inactive)
same,inhibition,"[5]; measured here: combination with BGB at IC20, at 0.5 µM",-49.7%
same,inhibition,"[5]; measured here: combination with cisplatin at IC20, at 0.5 µM",-36.1%
same,inhibition,[6]; at 0.5 µM,-12.6% (inactive)
same,inhibition,"[6]; measured here: combo with BGB at IC20, at 0.5 µM",-13%
same,inhibition,"[6]; measured here: combo with cisplatin at IC20, at 0.5 µM",-6.59%
same,inhibition,[7]; at 0.5 µM,-9.95% (inactive)
same,inhibition,"[7]; measured here: inhibition with BGB combination, at 0.05 µM",-28.4%
same,inhibition,"[7]; measured here: inhibition with cisplatin combination, at 0.05 µM",-10.7%
same,inhibition,[8]; at 0.5 µM,-22.3% (inactive)
same,inhibition,[8]; [17],-27.3%
same,inhibition,[8]; [18],-42.7%
same,inhibition,[9]; at 0.5 µM,-26.6% (inactive)
same,inhibition,"[9]; measured here: BGB combination, at 0.5 µM",-22.1%
same,inhibition,"[9]; measured here: BGB combination, at 5 µM",-25.2%
same,inhibition,"[9]; measured here: cisplatin combination, at 0.5 µM",-36.1%
same,inhibition,"[9]; measured here: cisplatin combination, at 5 µM",-24.3%
same,inhibition,"[10]; BGB combination, concentration series, at 5 µM",-14.2%
same,inhibition,[10]; at 0.5 µM,-17.9% (inactive)
same,inhibition,"[10]; cisplatin combination, concentration series, at 5 µM",-3.21%
same,inhibition,[11],-40.3% (inactive)
same,inhibition,[11]; measured here: combo with BGB IC20,-56.7%
same,inhibition,[11]; measured here: combo with cisplatin IC20,-32.4%
same,inhibition,[12]; at 0.5 µM,-24.9% (inactive)
same,inhibition,"[12]; cisplatin combination, at 0.5 µM",-8.73%
same,inhibition,"[12]; cisplatin combination, at 5 µM",-21.4%
same,inhibition,"[12]; measured here: BGB IC40 combination 0.05 uM, at 0.05 µM",-12.1%
same,inhibition,"[12]; single agent, at 5 µM",-39.1%
same,inhibition,[13]; at 0.5 µM,-11.1% (inactive)
same,inhibition,"[13]; cisplatin combo, at 5 µM",5.15%
same,inhibition,"[13]; measured here: BGB IC40 combination, at 0.05 µM",-26.8%
same,inhibition,[13]; [17],-2.95%
same,inhibition,"[13]; single agent, at 5 µM",-8.05%
same,inhibition,[14]; at 0.5 µM,-32.7% (inactive)
same,inhibition,[14]; [15],-8.28%
same,inhibition,[14]; [16],-48.2%
same,inhibition,"[14]; single agent, at 0.05 µM",-20.3%
same,inhibition,"[14]; single agent, at 5 µM",-31.2%
